Several values for one entry are separate records, joined by “and”; a condition that tells them apart may be missing. Identical values can stand only once. Records with an inconclusive call do not appear. A structure can be active in one record and inactive in another. A number with no mark means an inactive call. Activity calls are given as the source filed them. Calls follow the shape of the dose curve; as a rule, active = well fitted curve in the direction sought with a large enough effect; inconclusive = small, poorly fitted or top-dose-only effect, or another doubt; inactive = no such curve, though single readings can be large; an effect the other way counts as inactive or inconclusive.

Experimental findings from PubChem BioAssay (NCATS) are described below.

The subject of test [1] is HaCat. The test is described as follows: Cytotoxic Profiling of Annotated Libraries Using Quantitative High-Throughput Screening (AID 1296008). Also: nearly all actives have a fitted effect of over 60% in size. Also: potency is read from the fitted curve at half-maximal effect. The settings on record: Five cell lines viability, CellTiter-Glo ATP luminescence, 48-72 h; max response: active compounds read low. The method, boiled down:
(§1)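 Cells exposed to compounds for 48 or 72 hr at 37 degrees Celsius. Viability read as ATP-coupled luminescence with CellTiter-Glo after 10 min at room temperature.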
In general terms: ATP-based viability assays read luminescence as a measure of living cells.

The next test has as its system KB-3-1. The test is described as above. The settings on record: Five cell lines viability, CellTiter-Glo ATP luminescence, 48-72 h; max response: active compounds read low. Put shortly: as §1
The test system of test [2] is NIH3T3. Described as above. The settings on record: Five cell lines viability, CellTiter-Glo ATP luminescence, 48-72 h; max response: active compounds read low. Put shortly:
as §1

In the next test the test system is MCC-13. Nature of the test: qHTS assay to identify novel small-molecules to repurpose for Merkel cell carcinoma treatment (AID 1296009). Also: nearly all actives have a fitted effect of over 60% in size. Also: potency is read from the fitted curve at half-maximal effect. The conditions noted are these: MCC and control cell lines, CellTiter-Glo viability, 72 h; series mostly up to 46 µM. Put shortly: (§2)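 CellTiter-Glo luminescence after 72 hr compound exposure at 37 degree celsius gave cell viability. Libraries NPC and MIPE were run as 8- and 11-point dose responses; RLUs normalized to DMSO (negative) and no-cell (cytotoxicity) controls.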

A further test concerns MCC-26. The test is described as above. The settings on record: MCC and control cell lines, CellTiter-Glo viability, 72 h; series mostly up to 46 µM. The method, boiled down: as §2
The subject of another test is MKL-1. The description is as above. The conditions noted are these: MCC and control cell lines, CellTiter-Glo viability, 72 h; series mostly up to 46 µM. Put shortly: as §2
In a further test the test system is MKL-2. Described as above. The conditions noted are these: MCC and control cell lines, CellTiter-Glo viability, 72 h; series mostly up to 46 µM. Put shortly:
as §2

For another test, the system named is UISO. The description is as above. The conditions noted are these: MCC and control cell lines, CellTiter-Glo viability, 72 h; series mostly up to 46 µM. Put shortly:
as §2

A further test concerns WaGa. Described as above. The settings on record: MCC and control cell lines, CellTiter-Glo viability, 72 h; series mostly up to 46 µM. Put shortly: as §2
A further test has as its system C33A. The test is described as follows: Primary qHTS to identify gynecologic anti-cancer compounds using libraries of approved drugs and bioactive compounds (AID 1345084). Also: nearly all actives have a fitted effect of over 55% in size. The settings on record: Gynecologic cancer cell panel viability, ATPlite luminescence, 48 h; series mostly up to 57.5 µM. The method, boiled down: (§3)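 ATP-based viability (ATPlite), 1,000 cells/well, 16 h pre-incubation, 48 h compound at 37 C, 5% CO2, 15 min RT before read.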

For another test, the system named is CAOV3. The description is as above. The settings on record: Gynecologic cancer cell panel viability, ATPlite luminescence, 48 h; series mostly up to 57.5 µM. Put shortly:
as §3

Another test concerns CASKI. The test is described as above. The conditions noted are these: Gynecologic cancer cell panel viability, ATPlite luminescence, 48 h; series mostly up to 57.5 µM. Put shortly:
as §3

The next test concerns Es-2. Described as above. The conditions noted are these: Gynecologic cancer cell panel viability, ATPlite luminescence, 48 h; series mostly up to 57.5 µM. The method, boiled down:
as §3

The subject of the next test is HeLa. The test is described as above. The conditions noted are these: Gynecologic cancer cell panel viability, ATPlite luminescence, 48 h; series mostly up to 57.5 µM. Put shortly:
as §3

For test [3], the system named is Hek293T. Described as above. The settings on record: Gynecologic cancer cell panel viability, ATPlite luminescence, 48 h, control line for the selectivity index; series mostly up to 57.5 µM. Put shortly:
as §3

A further test has as its system JEG-3. The test is described as above. The settings on record: Gynecologic cancer cell panel viability, ATPlite luminescence, 48 h; series mostly up to 57.5 µM. The method, boiled down: as §3
In the next test the test system is OV90. The test is described as above. The conditions noted are these: Gynecologic cancer cell panel viability, ATPlite luminescence, 48 h; series mostly up to 57.5 µM. Put shortly:
as §3

For test [4], the system named is HACAT. Nature of the test: qHTS assay to identify novel small-molecules to repurpose for Merkel cell carcinoma treatment (AID 1296009). Also: nearly all actives have a fitted effect of over 60% in size. Also: potency is read from the fitted curve at half-maximal effect. The settings on record: MCC and control cell lines, CellTiter-Glo viability, 72 h; series mostly up to 44.8 µM. The method, boiled down:
as §2
Background: In qHTS, concentration-response curves come from the screen itself.

Test [5] has as its system HEK293T. The test is described as above. The conditions noted are these: MCC and control cell lines, CellTiter-Glo viability, 72 h; at 44.8 µM (top of the series) unless noted. Put shortly:
as §2

The test system of test [6] is NIH3T3. Described as above. The settings on record: MCC and control cell lines, CellTiter-Glo viability, 72 h; at 44.8 µM (top of the series) unless noted. The method, boiled down: as §2
% is scaled to controls: 0 for no effect and ±100 for the full control effect.

`O=C(O)CCCc1c[nH]c2ccccc12`: the max response is 4.3% and 3.03% in the test with HaCat [1]; 0.51% with KB-3-1; -1.55% and 2.66% with NIH3T3 [2]. Also, the compound was called inactive with KB-3-1. The Potency result with MCC-13, in the test on MCC-26, with MKL-1, in the test on MKL-2, in the test with UISO and in the test on WaGa was “inactive” in each case. The Potency result in the test on C33A, in the test on CAOV3, in the test on CASKI, in the test on Es-2, in the test on HeLa and in the test with Hek293T [3] was “inactive” throughout. For the same compound, the Potency entry with JEG-3 and in the test on OV90 was “inactive” in each case.

In the case of `CCCn1c(=O)c2[nH]c(-c3cnn(Cc4cccc(C(F)(F)F)c4)c3)nc2n(CC)c1=O`, the max response in the test on HaCat [1] was -0.725%; with KB-3-1, 0.919%; with NIH3T3 [2] it was 1.05%. For the same compound, the result in the test with HaCat [1], with KB-3-1, in the test with NIH3T3 [2], with HEK293T [5] and with NIH3T3 [6] was inactive. Further, the Potency result with HACAT [4], with MCC-13, in the test on MCC-26, with MKL-1, in the test with MKL-2 and with UISO was “inactive” throughout. In addition, the Potency entry in the test on WaGa, in the test with C33A, with CAOV3, in the test on CASKI, in the test on Es-2 and with HeLa was “inactive” in each case. Also, the Potency entry in the test on Hek293T [3], in the test on JEG-3 and with OV90 was “inactive” throughout.

For the compound `NC(=O)c1c(OCc2c(F)cc(Br)cc2F)nsc1NC(=O)NCCCCN1CCCC1`, the Potency in the test on HaCat [1] was 26.4 µM (active); in the test on KB-3-1, 9.35 µM (active); in the test with NIH3T3 [2], 235 nM (active) and 2.06 µM (active). In addition, in the test with HaCat [1], the call was inactive. The Potency result with HACAT [4], with MKL-1, in the test with MKL-2, in the test with C33A, in the test on Es-2 and with HeLa was “inactive” in each case. For the same compound, the Potency entry in the test on Hek293T [3], in the test with JEG-3 and in the test on OV90 was “inactive” throughout.

Take `Nc1ncnc2c1c(-c1cccc(OCc3ccccc3)c1)cn2C1CC(CN2CCCC2)C1` (stereo not drawn): the max response in the test on HaCat [1] is -11.4%. Moreover, the compound was classed as inactive with HaCat [1]. The Potency with KB-3-1 is 18.7 µM (active); in the test with NIH3T3 [2] it was 14.8 µM (active) and 16.4 µM (active); in the test with UISO, 10.5 µM (active). Further, the Potency entry in the test with HACAT [4], in the test with MCC-13, with C33A and in the test on Es-2 was “inactive” each time.

As to `Cn1cc(-c2ccncc2)c(-c2ccc(OCc3ccc4ccccc4n3)cc2)n1`, the max response in the test on HaCat [1] is -14.9%; in the test on NIH3T3 [2], -27.9% and -28%. Moreover, in the test with HaCat [1], the outcome was inactive. Moreover, the Potency result in the test on HACAT [4], in the test on MCC-13, with MCC-26, in the test with CAOV3, in the test with CASKI and in the test on Es-2 was “inactive” throughout. Further, the Potency entry in the test on HeLa, with Hek293T [3] and in the test with OV90 was “inactive” each time.

Consider `COc1ccc(-n2nc(C(N)=O)c3c2C(=O)N(c2ccc(N4CCCCC4=O)cc2)CC3)cc1`, for which the max response in the test on HaCat [1] is -4.25%; in the test on KB-3-1 it was 6.22% and -0.472%; with NIH3T3 [2] it was -1.07% and 4.24%. The outcome with HaCat [1] was inactive. The Potency result in the test on HACAT [4], with MCC-13, in the test with MCC-26, in the test on MKL-1, with MKL-2 and with UISO was “inactive” each time. Moreover, the Potency entry in the test on WaGa, in the test on C33A, with CAOV3, with CASKI, in the test with Es-2 and with HeLa was “inactive” in each case. The Potency result in the test with Hek293T [3], in the test on JEG-3 and in the test on OV90 was “inactive” throughout.

Consider `Cc1ccc(CN2CCNCC2)cc1NC(=O)CNc1ccc(F)c(F)c1`, for which the compound was classed as inactive with HaCat [1], in the test with KB-3-1 and in the test with HEK293T [5]. The max response in the test with KB-3-1 was 4%; in the test with NIH3T3 [2] it was -3.35% and 3.71%. Besides, the Potency entry in the test with HACAT [4], in the test with MCC-13, in the test on MCC-26, in the test on MKL-1, in the test with MKL-2 and in the test with UISO was “inactive” in each case. The Potency entry in the test on WaGa, in the test with C33A, in the test with CASKI, with Es-2, with HeLa and in the test with Hek293T [3] was “inactive” throughout. Also, the Potency result with JEG-3 and in the test on OV90 was “inactive” in each case.

Turning to `CC(O)C1C(=O)N2C(C(=O)O)=C(SC3CNC(C(=O)N(C)C)C3)C(C)C12` (stereo not drawn), the max response in the test on HaCat [1] was 0.187%; in the test with KB-3-1 it was 5.3%; with NIH3T3 [2], 0.991% and 3.69%. Moreover, the call in the test with HaCat [1] and in the test on KB-3-1 was inactive. Besides, the Potency entry in the test on HACAT [4], with MCC-13, in the test with MCC-26, in the test with MKL-1, in the test on MKL-2 and with UISO was “inactive” each time. The Potency result in the test on C33A, in the test with CAOV3, in the test with CASKI, with Es-2, in the test with HeLa and in the test with Hek293T [3] was “inactive” each time. Moreover, the Potency entry in the test with JEG-3 and in the test on OV90 was “inactive” in each case.

Consider `CN(C)CC(C)(C)CNc1nn2c(-c3ccccc3)nnc2cc1C1CCC1`, for which the max response was -29.4% and -5.55% with HaCat [1]; 9% with KB-3-1; -0.774% in the test with NIH3T3 [2]. The compound was called inactive in the test on KB-3-1 and in the test with HEK293T [5]. Moreover, the Potency entry with MCC-13, in the test on MCC-26, with C33A, in the test with CASKI, in the test with Es-2 and in the test with HeLa was “inactive” in each case. The Potency entry in the test on Hek293T [3], in the test on JEG-3 and in the test on OV90 was “inactive” throughout. Also, the Potency in the test on MKL-1 is 0.935 µM (active); in the test on WaGa, 0.662 µM (active).

Turning to `CCOc1ccccc1OCCNC(C)Cc1ccc(OC)c(S(N)(=O)=O)c1` (stereo not drawn), the max response in the test with HaCat [1] was -9.05%; with KB-3-1 it was 7.71%; in the test with NIH3T3 [2], -0.288%. Moreover, the compound was called inactive with HaCat [1], in the test with KB-3-1, in the test with NIH3T3 [2] and with NIH3T3 [6]. For the same compound, the Potency result in the test on HACAT [4], in the test with MCC-13, in the test with MCC-26, with MKL-1, with MKL-2 and with UISO was “inactive” throughout. Further, the Potency result with WaGa, in the test with C33A, with CAOV3, in the test with CASKI, with Es-2 and in the test with HeLa was “inactive” each time. Further, the Potency entry in the test with Hek293T [3], in the test on JEG-3 and with OV90 was “inactive” throughout.

As to `N#CCNC(=O)c1ccc(-c2ccnc(Nc3ccc(N4CCOCC4)cc3)n2)cc1`, the Potency in the test with HaCat [1] was 13 µM (active); in the test with KB-3-1, 11.8 µM (active) and 18.4 µM (active); in the test with NIH3T3 [2] it was 5.26 µM (active) and 4.11 µM (active); with UISO, 14.8 µM (active). Also, in the test on HaCat [1], the max response was -43.7%. Also, the Potency entry with C33A, in the test on CASKI and with HeLa was “inactive” throughout.
